This is part of a sample that, as a whole, favours compounds with a hit. Of some 79,000 tested, about 15% had one in any assay. A number with no mark means an inactive call. Active and inactive are the calls of the source. Cut-off read from the data, not from the text of the source: active = growth inhibition above about 70%; inactive = the rest.
Test: NCI Yeast Anticancer Drug Screen. Data for the mlh1 rad18 strain (AID 175)
Conditions: S. cerevisiae mlh1 rad18 strain growth inhibition; at 50.0 µM; stronger effect = higher value
How it was run: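 A repair-deficient yeast strain is exposed to test compound, and growth is scored relative to vehicle-treated controls.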

SMILES	growth inhibition
CCc1nc(-c2ccccc2)nc2c1nc(-c1ccc(C)cc1)n2Nc1ccccc1	20.9%
CN(C)CCCNc1ccc([N+](=O)[O-])c2nc3ccccc3c(N)c12	65.6%
CCCc1cc(C)cc(N=Cc2ccccc2)c1O	97.2% (active)
CC1(N)CCC(C(C)(C)N)CC1 (stereo not given)	8.8%
Cc1cc2c(cc1C)C(=O)c1ccccc1C2=O	-21.8%
O=C1c2ccccc2CC12Cc1ccc3c(c1C2=O)CCCC3 (stereo not given)	-33.5%
CC1(C(=O)Sc2ccccc2)OC1(C)c1ccccc1 (stereo not given)	18.1%
C=Cc1ccccc1N=NC(C(=O)OC)=P(c1ccccc1)(c1ccccc1)c1ccccc1	-10.9%
COC1c2ccccc2CC1(C)C (stereo not given)	9.55%
Cc1ccc2ccc(-c3cc4ccccc4s3)nc2c1	-6.1%
Cc1ccc(C(=O)N/N=C/c2c(O)ccc3ccccc23)cc1	27.1%
Cc1cccc(NC(=O)Nc2ccccc2)n1	-10.1%
Nc1nc2c(C(=O)c3ccco3)nnn2c2cccc(Cl)c12	5.85%
CC(=O)[CH-]C(=O)c1ccccc1.CC(=O)[CH-]C(=O)c1ccccc1.CC[C@H](/C=C/C(C)[C@H]1CCC2[C@@H]3CC=C4C[C@@H]([O-])CC[C@]4(C)C3CC[C@@]21C)C(C)C.CC[O-].[Ti+4] (stereo not given in full)	-12.2%
CC(=O)OCC1OC(N2C(=O)C(=O)c3cc(C)ccc32)C(OC(C)=O)C(OC(C)=O)C1OC(C)=O (stereo not given)	33.4%
